Results as given in PubChem BioAssay (NCI).
The panel holds about 83,000 compounds, 20% with a hit somewhere; the sample as a whole holds those more often.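 Step 1: grow cells in 96-well plates. Step 2: add test compound at a single concentration. Step 3: incubate 48 h. Step 4: record percent growth.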 A number with no mark means an inactive call. Calls of active or inactive are those of the source. The calls were made as follows: active = growth percent below 10; inactive = the rest.

Experiments:
Assay in all cases: NCI-60 one-dose screen, 48 h (100 = growth as untreated, 0 = no growth, -100 = all killed)
Details in all cases: 10 µM unless noted
NCI-H23 lung = system: NCI-H23 lung
NCI-H226 lung = system: NCI-H226 lung
NCI-H322M lung = system: NCI-H322M lung
HOP-62 NSCLC = system: HOP-62 NSCLC
NCI-H460 lung = system: NCI-H460 lung
HOP-92 NSCLC = system: HOP-92 NSCLC
NCI-H522 lung = system: NCI-H522 lung
A549/ATCC NSCLC = system: A549/ATCC NSCLC
786-0 renal = system: 786-0 renal
COLO 205 colon = system: COLO 205 colon

Structure (SMILES) | growth (NCI-H23 lung) | growth (NCI-H226 lung) | growth (NCI-H322M lung) | growth (HOP-62 NSCLC) | growth (NCI-H460 lung) | growth (HOP-92 NSCLC) | growth (NCI-H522 lung) | growth (A549/ATCC NSCLC) | growth (786-0 renal) | growth (COLO 205 colon)
Nc1nc(-c2ccccc2)c(CCCOc2ccc(NC(=O)CBr)cc2)c(=O)[nH]1 | 94.4% | 100% | 135% | 134% | 108% | 99.6% | 71.8% | 93.3% | 115% | 118%
O=C(O)Cc1cccc(=O)c(O)c1C(=O)O | 108% | 111% | 129% | 103% | 124% | 103% | 106% | 104% | 100% | 108%
CC1CCC(C)N(C)C1 (stereo not given) | 104% | 101% | 100% | 107% | 109% | 84.4% | 104% | 103% | 94.4% | 110%
Cc1ccc(-c2cc3nc(C(Cl)Cl)nc(-c4cccnc4)n3n2)cc1 | -32.5% (active) | 75.7% | 18.2% | -8% (active) | -10.5% (active) | -2.25% (active) | 4.51% (active) | -14.2% (active) | 69.5% | -82.6% (active)
C=CCSc1n[nH]c(-c2cccs2)n1 | 104% | 99.4% | 110% | 94.3% | 107% | 94.7% | 92% | 98.8% | 95.9% | 137%
C=C1C(=O)O[C@H]2[C@H]1CC/C(Cn1cc(CNC(=O)c3cc4ccccc4[nH]3)nn1)=C\CC[C@@]1(C)O[C@@H]21 | 84.1% | 101% | 94.7% | 101% | 101% | 32.2% | -65% (active) | 93.4% | 66.1% | -34.4% (active)
O=C1NN(C(=O)c2ccc(Cl)cc2)C(c2ccccc2)=N/C1=C\c1cn(-c2ccccc2)nc1-c1ccccc1 | 89.6% | 106% | 94.7% | 90.3% | 99.5% | 94.6% | 85% | 88% | 90.7% | 109%
CCN(CC)c1ccc2[nH]c3c(C(N)=O)cc(=O)c(=O)c=3oc2c1 | -28.2% (active) | 7.46% (active) | -9.42% (active) | -11.8% (active) | -31.8% (active) | 26% | -39.7% (active) | -5.31% (active) | 15% | 1.25% (active)
O=C(c1ccccc1)C1OC1c1ccc([N+](=O)[O-])cc1 (stereo not given) | 48.1% | 67.7% | 106% | 86.4% | 84% | 61.5% | 31.4% | 85.6% | 83.3% | 112%
COc1ccc(C2C(C#N)=C(N)Oc3c2ccc2ccccc32)cc1 (stereo not given) | 52.8% | 39.4% | 67.8% | 37.3% | 14.6% | 48.4% | 3.93% (active) | 57.1% | 73.1% | 91.1%
NC1=C(/C(N)=N/O)C(c2ccccc2)c2ccc3ccccc3c2O1 (stereo not given) | 28.7% | 1.84% (active) | 40% | 26.2% | 1.37% (active) | 29.8% | 5.81% (active) | 21.2% | 29% | -5.32% (active)
CC(=O)Nc1ccc(S(=O)(=O)n2ccc(-c3ccc4c(c3)CCC(C)(C)O4)n2)cc1 | 56.6% | 52.4% | 89% | 94.4% | 41.4% | 69.8% | 54% | 57.8% | 79.8% | 88.8%
COc1ccc(C2=Nn3c(nnc3-n3nc(C)cc3C)SC2)cc1 | 30.2% | 57.4% | 44.6% | 29.7% | 4.1% (active) | 11.2% | -9.16% (active) | 10.2% | 17.7% | -42.5% (active)
C=C(C)[C@@H]1C[C@@H]2Cc3ccc(Cl)c(C)c3N1O2 | 97.4% | 107% | 108% | 98% | 106% | 77.5% | 84.8% | 89.9% | 98.5% | 112%
CN(C)CC(C(=O)c1ccccc1)c1ccccc1 (stereo not given) | 58.2% | 47.4% | 106% | 43.7% | 79.5% | -0.711% (active) | -77.5% (active) | 71.4% | 74% | -48% (active)
Cc1cc(N)n(S(=O)(=O)c2oc(-c3ccccc3)nc2C#N)n1 | 90.3% | 89.6% | 98.4% | 95% | 106% | 91.5% | 24.4% | 95.3% | 90.1% | -34% (active)
C=C1C(=O)O[C@H]2[C@H]1CC/C(COC(=O)NCc1ccccc1OC)=C\CC[C@@]1(C)O[C@@H]21 | 73.6% | 55.6% | 93.2% | 77.1% | 59.2% | 32.6% | -73.6% (active) | 71.6% | 7.8% (active) | -35.2% (active)
CC1=C(C#N)C(=O)NC(C)C1 (stereo not given) | 92.8% | 111% | 106% | 99.4% | 107% | 83.1% | 107% | 95.3% | 97.6% | 108%
N#Cc1c(-c2ccccc2)nc(SCC(=O)N2CCN(c3ccccc3)CC2)[nH]c1=O | 96.4% | 108% | 95.8% | 87.7% | 110% | 85% | 85.2% | 96.6% | 97.9% | 103%
COc1ccc(-c2nc(/C=N/Nc3cc(C)nc4ccc(Br)cc34)c(C)o2)cc1 | -41.9% (active) | -37.4% (active) | -96.2% (active) | 64.5% | -80.6% (active) | -84.3% (active) | -58.4% (active) | -61% (active) | -81.5% (active) | -75.6% (active)
CC(C)CSc1nc(NN)c(C#N)c(-c2ccc(F)cc2)n1 | 70.4% | 80.3% | 74.9% | 47.3% | 52.1% | 105% | 63.2% | 77.1% | 85.9% | 97.1%
COc1cccc(-c2nc3sccn3c2-c2ccnc(NCCCNS(=O)(=O)c3ccc(C(F)(F)F)cc3)c2)c1 | 70.4% | 59.4% | 79.4% | 91.3% | 52.4% | 68.9% | 68.4% | 44.1% | 58.6% | 70.2%
COc1ccc(CNCCCN2C(=O)c3ccc4c5c(ccc(c35)C2=O)C(=O)N(CCCNCCCCNCCCN)C4=O)c(OC)c1OC | 23.1% | 23.8% | 30.4% | 19.3% | 19.6% | 51.7% | 1.57% (active) | 25.3% | 22.4% | -86.1% (active)
CN1CCN(Cc2ccc(NC(=O)c3cncc(C#Cc4cnc(N)c5ccncc45)c3)cc2C(F)(F)F)CC1 | 15.4% | -12.8% (active) | 20.4% | 9.44% (active) | 8.86% (active) | -22.5% (active) | 24.4% | 26.4% | 35.3% | -16.1% (active)
CCCC(=O)Oc1ccc(/C(=C(\C)c2ccccc2)c2ccc(OCCN(CC)CC)cc2)cc1 | 87.6% | 99.3% | 83.3% | 92.9% | 69.8% | 57.7% | 72.1% | 67.2% | 71% | 51%
O=[N+]([O-])c1ccc(-c2cn(-c3ccccc3)c(-c3ccccc3)n2)cc1 | 78.7% | 95.4% | 40.5% | 62.4% | 35.3% | 81.2% | 44.6% | 55.6% | 92.5% | 101%
O=C1C2(c3ccccc3)C(c3ccccc3)=C(c3ccccc3)C1(c1ccccc1)C1CC=CC12 (stereo not given) | 75.9% | 74% | 84.7% | 102% | 84.4% | 1.51% (active) | 71.3% | 78.3% | 85.9% | 112%
COc1ccc(S(=O)(=O)n2ccc(-c3ccc4c(c3)CCC(C)(C)O4)n2)cc1OC | 56.1% | 59% | 89.5% | 112% | 69.6% | 58.3% | 65.8% | 67.1% | 79.4% | 87.1%
